The source of these data is PubChem BioAssay (NCI).

About 83,000 compounds went through this panel and 20% of them were active in at least one assay; those are over-represented in the sample as a whole.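 Negative percent growth values reflect cell death: -40 means 40% of the cells present at the start died, and -100 means all died.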 Values without a mark were called inactive. Active and inactive are the calls of the source. Rule for the calls: active = growth percent below 10; inactive = the rest.

Holding throughout (assay): NCI-60 one-dose screen, 48 h (100 = growth as untreated, 0 = no growth, -100 = all killed)
What all share (conditions): 10 µM unless noted

Assay [1] has as its system HCT-15 colon.
Assay [2] concerns HT29 colon.
In assay [3] the test system is SNB-75 CNS.
Assay [4] relates to SNB-19 CNS.
Assay [5] relates to U251 CNS.
Assay [6] deals with PC-3 prostate.
Assay [7] deals with SK-MEL-5 melanoma.
Assay [8] relates to UACC-62 melanoma.
The subject of assay [9] is LOX IMVI melanoma.
In assay [10] the test system is SK-MEL-28 melanoma.
The test system of assay [11] is SK-MEL-2 melanoma.
In assay [12] the test system is EKVX NSCLC.
Assay [13] deals with SN12C renal.
Assay [14] has as its system UO-31 renal.
The test system of assay [15] is TK-10 renal.
Assay [16] has as its system ACHN renal.
Assay [17] deals with CAKI-1 renal.
Assay [18] has as its system MOLT-4 leukemia.
In assay [19] the test system is A498 renal.
Assay [20] deals with CCRF-CEM leukemia.

On to `CCCCN1CCN(c2ccc3nc(-c4ccc5nc(-c6cc(OC)c(OC)c(OC)c6)[nH]c5c4)[nH]c3c2)CC1`, for which the growth is 99.2% in assay [1]; 56% in [2]; 38.7% in [3]; 71.9% in assay [4]; 56.3% in assay [5]; 57.4% in assay [6]. The growth is 44.8% in [7]; 39.5% in [8]; 40.7% in assay [9]; 66.3% in assay [10]; 83.8% in assay [11]; 106% in assay [12]. For the same compound, the growth in assay [13] is 80.2%; in assay [14], 79.8%; in assay [15], 131%; in assay [16], 86.8%; in [17], 87.9%; in assay [18], 47%.

Take `COc1ccc(-c2nnc(-c3ccc4c(c3)nc(-c3ccccc3)n4C3CCCCC3)o2)cc1`: the growth was 41.9% in assay [1]; 34.9% in assay [2]; 98.7% in [3]; 86% in assay [4]; 71.3% in assay [5]; 18.5% in assay [6]. Besides, the growth in [7] was 24.9%; in [8] it was 43.7%; in assay [9], 36.9%; in assay [10], 88.5%; in assay [11], 57.9%; in assay [12], 73%. For the same compound, the growth was 65.4% in assay [13]; 40.7% in assay [14]; 68.9% in [15]; 60.5% in assay [16]; 85.2% in assay [19]; 35.4% in assay [20]. In assay [18], the growth was 31.5%.

Take `CC(C)(C)c1ccc(C(=O)Nc2sc3c(c2C(N)=O)CCC(=O)C3)cc1`: the growth in assay [1] is -29.3% (active); in assay [2] it was 3.24% (active); in assay [3], -49.3% (active); in assay [4], 15.2%; in assay [5], -43.8% (active); in [6] it was -5.7% (active). Also, the growth in assay [7] was -81.2% (active); in assay [8], -36.7% (active); in [9], -55.1% (active); in assay [10], -14.9% (active); in assay [11], 2.34% (active); in [12], 5.58% (active). The growth in assay [13] is -1.37% (active); in [14] it was -99.6% (active); in assay [15], -33.9% (active); in assay [16], -98.6% (active); in assay [17], -74.9% (active); in assay [18], 4.19% (active).

On to `C=C1C(=O)O[C@H]2[C@H]1CC/C(C(=O)NCCCCCCCCNC(=O)/C1=C/CC[C@@]3(C)O[C@H]3[C@H]3OC(=O)C(=C)[C@@H]3CC1)=C\CC[C@@]1(C)O[C@@H]21`, for which the growth is 107% in assay [1]; 82.5% in assay [2]; 85.9% in [3]; 99.3% in [4]; 95.6% in assay [5]; 74.5% in assay [6]. The growth in assay [7] was 98.3%; in [8], 56.3%; in [9], 84%; in assay [10], 42.3%; in assay [11] it was 80.1%; in assay [12], 97.2%. In addition, the growth in [13] is 76.2%; in assay [14] it was 80.8%; in assay [15], 64.4%; in [19], 107%; in assay [20], 4.79% (active); in assay [18], 15.2%.

Consider `CCCCN1CCN(c2ccc3nc(-c4ccc5nc(-c6ccc(OCC)c(OCC)c6)[nH]c5c4)[nH]c3c2)CC1`, for which the growth in assay [1] was -30.4% (active); in assay [2], -20.8% (active); in [3], 24.1%; in [4], -28.8% (active); in assay [5], -61.4% (active); in [6], -49.1% (active). Besides, the growth was 8.19% (active) in assay [7]; 17.7% in assay [8]; -81.9% (active) in assay [9]; 45.8% in [10]; 13.1% in assay [11]; 24.6% in assay [12]. In addition, the growth in assay [13] was 18.8%; in [14], 74.4%; in assay [15], 57%; in assay [16], 12.7%; in assay [17] it was 27.7%; in assay [20], -0.368% (active). Further, the growth in assay [18] is -0.133% (active).

`Cc1ccc(/C=C(\C#N)n2nnc3cc(Cl)c(Cl)cc32)cc1`: the growth in [1] was 11.7%; in assay [2] it was 12.3%; in [3], -24.6% (active); in assay [4] it was 17.7%; in assay [5], 7.49% (active); in assay [6] it was 12.8%. Also, the growth was 14% in assay [7]; 26.1% in [8]; -13.4% (active) in [9]; 41.3% in assay [10]; 26% in assay [11]; 36.5% in assay [12]. Moreover, the growth in assay [13] was 19.5%; in assay [14], 0.755% (active); in assay [15] it was 44.6%; in [16], 25.7%; in assay [17], 22.2%; in [20] it was 9.85% (active). Besides, the growth in [18] was 9.51% (active).

Consider `CCOC(=O)c1cnn2c(-c3ccc(Cl)cc3)nc(NCc3ccccc3)nc12`, for which the growth in assay [1] is 47.7%; in [2], 51%; in [3], 70.3%; in assay [4] it was 63.5%; in assay [5] it was 32.2%; in assay [6], 63%. The growth was 86% in assay [7]; 63.4% in assay [8]; 39.7% in [9]; 86.7% in assay [10]; 91% in assay [11]; 68.7% in assay [12]. Besides, the growth is 31.2% in assay [13]; 59.9% in [14]; 71.3% in [15]; 13.7% in assay [16]; 31.5% in [19]; 66.9% in assay [20]. The growth in assay [18] is 64.9%.

With `O=C(NCCN1CCC(O)CC1)c1cc2c(o1)C(=O)c1ccccc1C2=O`, the growth in assay [1] is -80.8% (active); in [2] it was -5.34% (active); in [3], -98.5% (active); in assay [4], -98.1% (active); in assay [5] it was -88.1% (active); in assay [6] it was -28.4% (active). The growth was -99.2% (active) in assay [7]; -89.4% (active) in [8]; -89.3% (active) in assay [9]; -74.3% (active) in assay [10]; -66.1% (active) in assay [11]; -76.8% (active) in assay [12]. Moreover, the growth in [13] was -88.1% (active); in assay [14], -98.9% (active); in [15], -91.8% (active); in assay [16] it was -89.2% (active); in assay [17], -97.1% (active); in assay [20], 2.16% (active). Besides, the growth in assay [18] was -4.13% (active).
